Results on eight molecules are retold here after PubChem BioAssay.

Results filed as inconclusive are left out. For some assays here: Entries with a potency or affinity are not part of this list. Calls of active or inactive are those of the source.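 The calls were made as follows, unless noted: active = normalized viability below 100% at a tested concentration; inactive = the rest.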

The AC50 is the concentration at which the activity in the assay is half-maximal. By viability is commonly meant a read-out of living cells in per cent, often relative to untreated cells. As usually defined, the inhibition is the relative decrease from the control value, in per cent.

The nature of assay [1]: growth inhibition of DIPG glioma cells, dose response, cell-based, SU-DIPG-IV, MIPE4.0, CellTiter-Glo, qHTS (AID 1347063; cut-off not given, nearly all actives have AC50 up to about 30 µM;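 also: compound exposure lasted 48 hours before the viability readout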). Conditions: SU-DIPG-IV viability, CellTiter-Glo ATP luminescence. For orientation: In ATP-based viability assays light output follows the ATP content of the culture.
Assay [2] in a line: SU-DIPG-VI glioma cell viability, MIPE4.0 library, CellTiter-Glo luminescence, qHTS (AID 1347066; cut-off not given, nearly all actives have AC50 up to about 30 µM;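 also: cells exposed to compound for 48 hours before readout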). The settings on record: CellTiter-Glo ATP luminescence.
Assay [3] in a line: SU-DIPG-XXV glioma cell viability, MIPE5.0 library, qHTS (AID 1347068; cut-off not given, nearly all actives have IC50 up to about 30 µM). Background: qHTS replaces the single test concentration by a dilution series.
Assay [4] can be described thus: growth inhibition of DIPG glioma cells, dose response, cell-based, JHH-DIPG-1, MIPE4.0, CellTiter-Glo, qHTS (AID 1347062; cut-off not given, nearly all actives have AC50 up to about 27 µM;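 as to AC50: cells exposed to compound for two days before readout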). Conditions: JHH-DIPG-1 viability, CellTiter-Glo ATP luminescence.
A short description of assay [5]: growth inhibition of DIPG glioma cells, dose response, cell-based, SU-DIPG-XIII, MIPE5.0, CellTiter-Glo, qHTS (AID 1347064; cut-off not given, nearly all actives have AC50 up to about 23 µM). The settings on record: SU-DIPG-XIII viability, CellTiter-Glo ATP luminescence.
A short description of assay [6]: JHH-DIPG-1 glioma cell viability, MIPE5.0 library, CellTiter-Glo luminescence, qHTS (AID 1347067; cut-off not given, nearly all actives have AC50 up to about 26 µM;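 also: cells exposed to compound for 48 hours before readout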). The settings on record: JHH-DIPG-1 glioma viability, CellTiter-Glo ATP luminescence.
Assay [7] can be described thus: modifiers of HSF1 nuclear foci, imaging, Selleck Cancer Library (AID 1347162; in the data active = plate-normalised HSF1 focus index below about 0.46). The settings on record: human cells, at 10 µM; SSMD: measured here: HSF1 foci SSMD mean; cell count: measured here: cell number; plate-normalised HSF1 focus index: stronger effect = lower value.
A short description of assay [8]: ovarian cancer cell viability with rucaparib, profiling panel, oncology-focused library, rucaparib conditional (AID 1508598). The settings on record: patient-derived ovarian cancer cells, CellTiter-Glo viability, 144 h, stronger effect = lower value.
A short description of assay [9]: polyglutamine-triggered caspase-3 activation inhibitors, cell-based (AID 1583). The settings on record: polyglutamine-induced caspase-3 activation, cell assay; stronger effect = higher value;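 tested at 10 µM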.
The nature of assay [10]: suppressors of polyQ aggregation in yeast, 75Q-TubU reporter (AID 1593). The settings on record: Yeast 75Q polyglutamine aggregation reporter.
Assay [11] in a line: rescue of polyQ-huntingtin neuronal dysfunction in worms, whole organism, C. elegans mechanosensory neurons, N-terminal huntingtin (AID 1599). The settings on record: touch response, stronger effect = higher value.
Assay [12] is described as follows: inhibitors of mitochondrial cytochrome c release, biochemical, purified mitochondria (AID 1603).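 Also: mouse liver mitochondria challenged with calcium chloride; signal normalized to the plate average as 100%.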 Conditions: stronger effect = lower value.
Assay [13] in a line: inhibitors of polyQ protein aggregation (AID 1604). The settings on record: polyglutamine-induced protein aggregation inhibition assay; stronger effect = higher value; tested at 2.5 µM.
Assay [14] can be described thus: enhancers of glutamate uptake in motor neurons, MN-1 cell line (AID 1612).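 Also: tested at 1 µM final; 0% = mean of DMSO vehicle wells on each plate; positive means more glutamate uptake than control and negative means less.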 Conditions: MN-1 motor neuron cells, stronger effect = higher value.
Assay [15] can be described thus: reducers of polyQ inclusions in PC12 cells, cell-based, NGF-treated PC12, GFPQ80 (AID 1614).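 Also: lower means fewer inclusions and 0 means no inclusions at all.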 The settings on record: PC12 NGF-treated GFP-polyQ80 inclusion reduction.
Assay [16] can be described thus: suppressors of polyglutamine aggregation in yeast, 75Q-TubH (AID 1616). The settings on record: S. cerevisiae 75Q-TubH polyglutamine aggregation suppression; stronger effect = higher value.

Regarding `NC(=O)c1cccc2[nH]c(-c3ccc([C@H]4CCCN4)cc3F)nc12`, the call in [1], in [2] and in assay [3] was inactive.
For the molecule `CON(C)C(=O)N1N=C(c2cc(F)ccc2F)S[C@]1(CCCN)c1ccccc1`, the outcome in assay [1] and in [2] was inactive.
As to `CCNC(=O)Nc1ccc(Oc2ncnc(N)c2/C=N/OC)cc1Cl`, the outcome in assay [4], in assay [2] and in [3] was inactive.
As for `CNC(=O)[C@H](CC1=CN=C2C=CCC=C12)NC(=O)[C@@H](CC(=O)NO)CC(C)C`, the AC50 is 37.2 nM (active) in assay [1] and 33.2 nM (active) in assay [2].
With `CC[C@H](Nc1ncnc2nc[nH]c12)c1nc2cccc(F)c2c(=O)n1-c1ccccc1`, the AC50 in assay [1] was 16600 nM (active). The molecule was classed as inactive in [5], in [6] and in assay [3]. In assay [7], the SSMD came to 2.21. In addition, the cell count in [7] was determined as 7370. In addition, in assay [7], the plate-normalised HSF1 focus index was 1.08 (inactive). Further, the viability is 99.3% (active) in [8] (at 0.000305 µM, OCI-C5x cells, with rucaparib 10 µM, 100% = cells with rucaparib alone); 121% (inactive) in assay [8] (at 0.000305 µM, OCI-C5x cells, without rucaparib); 96.5% (active) in assay [8] (at 0.000305 µM, OCI-P5x cells, with rucaparib 20 µM, 100% = cells with rucaparib alone); 104% (inactive) in [8] (at 0.000305 µM, OCI-P5x cells, without rucaparib); 104% (inactive) in [8] (at 0.00122 µM, OCI-C5x cells, with rucaparib 10 µM, 100% = cells with rucaparib alone); 124% (inactive) in assay [8] (at 0.00122 µM, OCI-C5x cells, without rucaparib). The viability in assay [8] (at 0.00122 µM, OCI-P5x cells, with rucaparib 20 µM, 100% = cells with rucaparib alone) was 98.6% (active); in [8] (at 0.00122 µM, OCI-P5x cells, without rucaparib) it was 105% (inactive); in [8] (at 0.00488 µM, OCI-C5x cells, with rucaparib 10 µM, 100% = cells with rucaparib alone) it was 108% (inactive); in assay [8] (at 0.00488 µM, OCI-C5x cells, without rucaparib), 116% (inactive); in assay [8] (at 0.00488 µM, OCI-P5x cells, with rucaparib 20 µM, 100% = cells with rucaparib alone) it was 82.2% (active); in assay [8] (at 0.00488 µM, OCI-P5x cells, without rucaparib), 96.9% (active). Also, the viability in assay [8] (at 0.0195 µM, OCI-C5x cells, with rucaparib 10 µM, 100% = cells with rucaparib alone) was 101% (inactive); in assay [8] (at 0.0195 µM, OCI-C5x cells, without rucaparib), 138% (inactive); in assay [8] (at 0.0195 µM, OCI-P5x cells, with rucaparib 20 µM, 100% = cells with rucaparib alone) it was 87.8% (active); in assay [8] (at 0.0195 µM, OCI-P5x cells, without rucaparib), 105% (inactive); in assay [8] (at 0.0781 µM, OCI-C5x cells, with rucaparib 10 µM, 100% = cells with rucaparib alone) it was 110% (inactive); in assay [8] (at 0.0781 µM, OCI-C5x cells, without rucaparib), 129% (inactive). For the same molecule, the viability in assay [8] (at 0.0781 µM, OCI-P5x cells, with rucaparib 20 µM, 100% = cells with rucaparib alone) is 96.3% (active); in [8] (at 0.0781 µM, OCI-P5x cells, without rucaparib), 104% (inactive); in assay [8] (at 0.313 µM, OCI-C5x cells, with rucaparib 10 µM, 100% = cells with rucaparib alone), 105% (inactive); in assay [8] (at 0.313 µM, OCI-C5x cells, without rucaparib), 119% (inactive); in [8] (at 0.313 µM, OCI-P5x cells, with rucaparib 20 µM, 100% = cells with rucaparib alone) it was 103% (inactive); in assay [8] (at 0.313 µM, OCI-P5x cells, without rucaparib), 115% (inactive). In addition, the viability is 103% (inactive) in assay [8] (at 1.25 µM, OCI-C5x cells, with rucaparib 10 µM, 100% = cells with rucaparib alone); 139% (inactive) in [8] (at 1.25 µM, OCI-C5x cells, without rucaparib); 105% (inactive) in assay [8] (at 1.25 µM, OCI-P5x cells, with rucaparib 20 µM, 100% = cells with rucaparib alone); 109% (inactive) in assay [8] (at 1.25 µM, OCI-P5x cells, without rucaparib); 110% (inactive) in [8] (at 5 µM, OCI-C5x cells, with rucaparib 10 µM, 100% = cells with rucaparib alone); 133% (inactive) in assay [8] (at 5 µM, OCI-C5x cells, without rucaparib). Also, the viability is 98.1% (active) in assay [8] (at 5 µM, OCI-P5x cells, with rucaparib 20 µM, 100% = cells with rucaparib alone) and 102% (inactive) in assay [8] (at 5 µM, OCI-P5x cells, without rucaparib).
In the case of `Cn1cc(-c2cnn3c(N)c(Br)c([C@@H]4CCCNC4)nc23)cn1`, the AC50 in assay [1] was 2090 nM (active). Besides, the molecule was classed as inactive in assay [6].
Take `COC[C@H](c1ccc(C(F)(F)F)cc1)N1CCN(C2(C)CCN(C(=O)c3c(C)ncnc3C)CC2)C[C@H]1C`: in assay [1], the AC50 was 11800 nM (active). In addition, the call in assay [2] was inactive.
For `COc1ccc2c(c1OC)C(=O)OC2[C@H]1c2c(cc3c(c2OC)OCO3)CCN1C` (some centres not stated), in [9], the inhibition is -3.24%. In assay [10], this molecule returned a score of 1.28. This molecule also yielded a rescue above control in [11] of -2.5. Moreover, in assay [12], the cytochrome c release ratio was 0.93. This molecule also gave an inhibition of aggregation in assay [13] of 66.2%. Also, the glutamate uptake change in assay [14] is -10.2%. This molecule yielded an inclusion score in assay [15] of 2. Besides, the aggregation suppression score in assay [16] was found to be 1.38. Further, the AC50 in assay [4] was 1870 nM (active).
